The structures appear in SMILES notation. “And” between values parts separate entries of the source, which are not always exact repeats. Identical values can stand only once. Records with an inconclusive call do not appear. The source made the active and inactive calls. Calls follow the shape of the dose curve; as a rule, active = well fitted inhibition curve with a large enough effect; inconclusive = small, poorly fitted or top-dose-only effect; inactive = flat fitted curve, though single readings scatter.
% is scaled to controls: 0 for no effect and ±100 for the full control effect; potency is read from the fitted curve at half-maximal effect.

The test system of the first experiment is CRL-7250. The experiment can be described thus: Cytotoxic Profiling of Annotated Libraries Using Quantitative High-Throughput Screening (AID 1296008). Also: nearly all actives have a fitted effect of over 60% in size. The settings on record: Five cell lines viability, CellTiter-Glo ATP luminescence, 48-72 h; max response: hits give low values. The procedure, abridged:
(§1)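 Cytotoxicity was measured as CellTiter-Glo ATP luminescence, read after 10 min at room temperature. Compound treatment of the cells lasted 48 or 72 hr at 37 degrees Celsius in a qHTS format.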
On to `COc1ccc(C2C(=O)c3ccccc3C2=O)cc1`, for which the max response was -6.18% (inactive).
Take `Cc1c(N(C)CS(=O)(=O)O)c(=O)n(-c2ccccc2)n1C`: the call was inactive.
On the same count and under the same terms, then `OC[C@H]1O[C@H](O[C@]2(CCl)O[C@H](CCl)[C@@H](O)[C@@H]2O)[C@H](O)[C@@H](O)[C@H]1Cl`, with “inactive”.
On to `C[C@H](CCC(=O)O)[C@H]1CC[C@H]2[C@@H]3C(=O)C[C@@H]4CC(=O)CC[C@]4(C)[C@H]3CC(=O)[C@]12C`, for which the max response is -5.31% (inactive).
The same measure, in the same setting: then `Cc1cc(O)c(C(C)C)cc1Cl`, with -3.05% (inactive).
The same measure, in the same setting: then `O=C1c2ccccc2C(=O)C1c1ccccc1`, with -3.39% (inactive); and `Cc1ncc(CSSCc2cnc(C)c(O)c2CO)c(CO)c1O`, with -3.39% (inactive); and `NC[C@H]1O[C@H](O[C@H]2[C@H](O)[C@@H](O[C@H]3O[C@H](CO)[C@@H](O)[C@H](N)[C@H]3O)[C@H](N)C[C@@H]2N)[C@H](N)[C@@H](O)[C@@H]1O`, with -9.82% (inactive).
As for `Cc1ccc(Nc2c(F)cccc2Cl)c(CC(=O)O)c1`, the result was inactive.
In the case of `CC(=O)O[C@]1(C(C)=O)CC[C@H]2[C@@H]3C[C@H](C)C4=CC(=O)CC[C@]4(C)[C@H]3CC[C@@]21C`, the compound was called inactive.
Take `CC(=O)OCC(=O)[C@@]1(O)[C@H](C)C[C@H]2[C@@H]3CCC4=CC(=O)C=C[C@]4(C)[C@@]3(F)[C@@H](O)C[C@@]21C`: the max response was 0.495% (inactive) and 1.45% (inactive).
As for `CC(=O)N(O)CCCCCNC(=O)CCC(=O)N(O)CCCCCNC(=O)CCC(=O)N(O)CCCCCN`, the Potency is 2.99 µM (active).
Take `CN1[C@@H]2CC[C@H]1CC(OC(=O)c1c[nH]c3ccccc13)C2` (stereo partly specified): the max response is -2.71% (inactive) and the compound was classed as inactive.
In the case of `CC(O)(P(=O)(O)O)P(=O)(O)O`, the max response was 0.923% (inactive).
For `Cc1c(C(C)C)c(=O)n(-c2ccccc2)n1C`, the max response was 0.671% (inactive).
Take `CCCCC(=O)O[C@]1(C(=O)CO)CC[C@H]2[C@@H]3CCC4=CC(=O)CC[C@]4(C)[C@H]3[C@@H](O)C[C@@]21C`: the outcome was inactive.
Regarding `O=c1[nH]c(=O)n([C@H]2CCCO2)cc1F`, the max response was 4.85% (inactive) and -6.48% (inactive).
On to `COC(=O)CCc1ccc(OCC(O)CNC(C)C)cc1` (stereo unspecified), for which the max response is -4.17% (inactive) and 4.01% (inactive).
As for `Cc1cc2c(cc1CC(=O)c1sccc1S(=O)(=O)Nc1onc(C)c1Cl)OCO2`, the max response is -5.35% (inactive) and 2.32% (inactive).
`CC(C)(C)NC(=O)[C@@H]1CN(Cc2cccnc2)CCN1C[C@@H](O)C[C@@H](Cc1ccccc1)C(=O)N[C@H]1c2ccccc2C[C@H]1O`: the max response was -1.33% (inactive) and -2.61% (inactive).
For the compound `CCCCS(=O)(=O)N[C@@H](Cc1ccc(OCCCCC2CCNCC2)cc1)C(=O)O`, the max response is -2.86% (inactive) and 2.79% (inactive).
Same read-out and setting: then `Cc1onc(-c2c(Cl)cccc2Cl)c1C(=O)N[C@@H]1C(=O)N2[C@@H]1SC(C)(C)[C@@H]2C(=O)O`, with -3.36% (inactive) and -1.59% (inactive); and `CN1CCN(C(c2ccccc2)c2ccccc2)CC1`, with 1.17% (inactive) and 3.11% (inactive); and `O=C(O)CNC(=O)c1ccccc1`, with 2.85% (inactive).
For `COC(=O)[C@@H]1CC2=CC(=O)CC[C@]2(C)[C@@]23O[C@@H]2C[C@@]2(C)[C@@H](CC[C@@]24CCC(=O)O4)[C@H]13`, the max response is -2.8% (inactive).
Take `NC(CS)C(=O)O` (stereo unspecified): the outcome was inactive.
The same measure, in the same setting: then `CN(C)CCOc1ccccc1Cc1ccccc1`, with “inactive”; and `CCOC(=O)OC(C)OC1=C(C(=O)Nc2ccccn2)N(C)S(=O)(=O)c2ccccc21` (stereo unspecified), with “inactive”.
On to `N[C@H](Cc1c[nH]c2ccccc12)C(=O)O`, for which the max response was -25% (inactive).
Turning to `C[C@H](O)C(=O)Nc1c(I)c(C(=O)NC(CO)CO)c(I)c(C(=O)NC(CO)CO)c1I`, the call was inactive.
`CC(C)COC(=O)c1ccc(N)cc1`: the max response was 2.7% (inactive).
As for `Cc1ccc(C(=O)C(C)CN2CCCCC2)cc1` (stereo unspecified), the max response was -2.76% (inactive) and -2.03% (inactive).
`CC1(C)O[C@@H]2[C@@H](CO[C@@]3(COS(N)(=O)=O)OC(C)(C)O[C@@H]23)O1`: the max response was -9.34% (inactive).
Turning to `CCN(CCCCOC(=O)c1ccc(OC)c(OC)c1)C(C)Cc1ccc(OC)cc1` (stereo unspecified), the outcome was inactive.
Regarding `CN=C(NC#N)Nc1ccc(C2=NNC(=O)CC2C)cc1` (stereo unspecified), the max response was -12.9% (inactive).
As to `Cc1nc2n(c(=O)c1CCN1CCC(c3noc4cc(F)ccc34)CC1)CCC[C@H]2O`, the max response is -3.73% (inactive) and the outcome was inactive.

A further experiment relates to HEK293. The experiment is described as above. The following applies: Five cell lines viability, CellTiter-Glo ATP luminescence, 48-72 h; max response: hits give low values. The procedure, abridged: as §1
With `COc1ccc(C2C(=O)c3ccccc3C2=O)cc1`, the max response is -6.61% (inactive).
`Cc1c(N(C)CS(=O)(=O)O)c(=O)n(-c2ccccc2)n1C`: the outcome was inactive.
Consider `OC[C@H]1O[C@H](O[C@]2(CCl)O[C@H](CCl)[C@@H](O)[C@@H]2O)[C@H](O)[C@@H](O)[C@H]1Cl`, for which the max response is -9.55% (inactive) and the compound was called inactive.
`C[C@H](CCC(=O)O)[C@H]1CC[C@H]2[C@@H]3C(=O)C[C@@H]4CC(=O)CC[C@]4(C)[C@H]3CC(=O)[C@]12C`: the outcome was inactive.
For the compound `Cc1cc(O)c(C(C)C)cc1Cl`, the outcome was inactive.
On to `O=C1c2ccccc2C(=O)C1c1ccccc1`, for which the compound was classed as inactive.
With `Cc1ncc(CSSCc2cnc(C)c(O)c2CO)c(CO)c1O`, the compound was classed as inactive.
As to `NC[C@H]1O[C@H](O[C@H]2[C@H](O)[C@@H](O[C@H]3O[C@H](CO)[C@@H](O)[C@H](N)[C@H]3O)[C@H](N)C[C@@H]2N)[C@H](N)[C@@H](O)[C@@H]1O`, the max response was -0.173% (inactive).
The same measure, in the same setting: with `Cc1ccc(Nc2c(F)cccc2Cl)c(CC(=O)O)c1` the figure was 2.42% (inactive).
For the compound `CC(=O)O[C@]1(C(C)=O)CC[C@H]2[C@@H]3C[C@H](C)C4=CC(=O)CC[C@]4(C)[C@H]3CC[C@@]21C`, the Potency is 15 µM (active).
`CC(=O)OCC(=O)[C@@]1(O)[C@H](C)C[C@H]2[C@@H]3CCC4=CC(=O)C=C[C@]4(C)[C@@]3(F)[C@@H](O)C[C@@]21C`: the max response was -2.05% (inactive) and the compound was called inactive.
Turning to `CC(=O)N(O)CCCCCNC(=O)CCC(=O)N(O)CCCCCNC(=O)CCC(=O)N(O)CCCCCN`, the Potency was 52.4 nM (active) and 9.44 µM (active).
With `CN1[C@@H]2CC[C@H]1CC(OC(=O)c1c[nH]c3ccccc13)C2` (stereo partly specified), the max response is 4.73% (inactive) and the result was inactive.
In the case of `CC(O)(P(=O)(O)O)P(=O)(O)O`, the call was inactive.
As for `Cc1c(C(C)C)c(=O)n(-c2ccccc2)n1C`, the compound was classed as inactive.
On to `CCCCC(=O)O[C@]1(C(=O)CO)CC[C@H]2[C@@H]3CCC4=CC(=O)CC[C@]4(C)[C@H]3[C@@H](O)C[C@@]21C`, for which the max response is 3.34% (inactive).
For the compound `O=c1[nH]c(=O)n([C@H]2CCCO2)cc1F`, the max response was 1.04% (inactive) and the compound was called inactive.
Take `COC(=O)CCc1ccc(OCC(O)CNC(C)C)cc1` (stereo unspecified): the max response was 1.57% (inactive) and 1.48% (inactive).
For the compound `Cc1cc2c(cc1CC(=O)c1sccc1S(=O)(=O)Nc1onc(C)c1Cl)OCO2`, the result was inactive.
As for `CC(C)(C)NC(=O)[C@@H]1CN(Cc2cccnc2)CCN1C[C@@H](O)C[C@@H](Cc1ccccc1)C(=O)N[C@H]1c2ccccc2C[C@H]1O`, the max response is 3.56% (inactive) and the compound was called inactive.
In the case of `CCCCS(=O)(=O)N[C@@H](Cc1ccc(OCCCCC2CCNCC2)cc1)C(=O)O`, the max response is -5.53% (inactive) and -1.56% (inactive).
On to `Cc1onc(-c2c(Cl)cccc2Cl)c1C(=O)N[C@@H]1C(=O)N2[C@@H]1SC(C)(C)[C@@H]2C(=O)O`, for which the max response was -5.63% (inactive) and the compound was classed as inactive.
As to `CN1CCN(C(c2ccccc2)c2ccccc2)CC1`, the max response was -9.52% (inactive).
As to `O=C(O)CNC(=O)c1ccccc1`, the max response is -10.7% (inactive).
For the compound `COC(=O)[C@@H]1CC2=CC(=O)CC[C@]2(C)[C@@]23O[C@@H]2C[C@@]2(C)[C@@H](CC[C@@]24CCC(=O)O4)[C@H]13`, the max response is 3.69% (inactive).
For `NC(CS)C(=O)O` (stereo unspecified), the max response was -10% (inactive).
In the case of `CN(C)CCOc1ccccc1Cc1ccccc1`, the max response was -12.7% (inactive).
`CCOC(=O)OC(C)OC1=C(C(=O)Nc2ccccn2)N(C)S(=O)(=O)c2ccccc21` (stereo unspecified): the compound was called inactive.
For the compound `N[C@H](Cc1c[nH]c2ccccc12)C(=O)O`, the compound was classed as inactive.
`C[C@H](O)C(=O)Nc1c(I)c(C(=O)NC(CO)CO)c(I)c(C(=O)NC(CO)CO)c1I`: the max response is -5.81% (inactive).
Turning to `CC(C)COC(=O)c1ccc(N)cc1`, the max response is -1.38% (inactive).
Still for that read-out and setting: with `Cc1ccc(C(=O)C(C)CN2CCCCC2)cc1` (stereo unspecified) the figure was 0.201% (inactive).
As for `CC1(C)O[C@@H]2[C@@H](CO[C@@]3(COS(N)(=O)=O)OC(C)(C)O[C@@H]23)O1`, the call was inactive.
Regarding `CCN(CCCCOC(=O)c1ccc(OC)c(OC)c1)C(C)Cc1ccc(OC)cc1` (stereo unspecified), the max response was -15.6% (inactive).
On to `CN=C(NC#N)Nc1ccc(C2=NNC(=O)CC2C)cc1` (stereo unspecified), for which the result was inactive.
For `Cc1nc2n(c(=O)c1CCN1CCC(c3noc4cc(F)ccc34)CC1)CCC[C@H]2O`, the max response is -1.89% (inactive) and the outcome was inactive.

Values taken from PubChem BioAssay (NCATS).
